# According to PubChem BioAssay (Tox21):
# Records with an inconclusive call do not appear. Entries that show only a call come without a potency. A structure can be active in one record and inactive in another. Active and inactive are the calls of the source. The call rests on the fitted dose curve.
# What was measured:
# [1] = target: Acetylcholinesterase (Homo sapiens) (UniProt P22303); test: Acetylcholinesterase (AChE) small molecule antagonists: colormetric cell-based qHTS assay (AID 1347395); further: nearly all actives have a fitted effect of over 30% in size; further: potency means the concentration at half of the fitted maximal effect
# Summary of the method: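 Homogeneous whole-cell format. SH-SY5Y cells seeded overnight, dosed with compound (30 min, 37 C, 5% CO2), then given DTNB/acetylthiocholine cocktail for 90 min at 37 C; colorimetric signal.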
# [2] = target: Acetylcholinesterase (Homo sapiens) (UniProt P22303); test: Acetylcholinesterase (AChE) small molecule antagonists: enzyme-based qHTS assay (AID 1347397); settings: Potency: AChE enzyme activity inhibition; outcome: AChE enzyme activity inhibition; further: nearly all actives have a fitted effect of over 55% in size; further: potency means the concentration at half of the fitted maximal effect
# Summary of the method: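 Colorimetric DTNB readout of acetylthiocholine hydrolysis, 10 min at room temperature, after 30 min room-temperature exposure of 50 mU/mL recombinant human enzyme to compound; DMSO vehicle control.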
# [3] = target: Acetylcholinesterase (Homo sapiens) (UniProt P22303); test: Acetylcholinesterase (AChE) small molecule antagonists: fluorescence cell-based qHTS assay (AID 1347398); settings: Potency: AChE activity; outcome: AChE activity; further: nearly all actives have a fitted effect of over 50% in size; further: potency means the concentration at half of the fitted maximal effect
# Summary of the method: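 Cellular AChE activity read as thiocholine from acetylthiocholine hydrolysis, detected by Thiolite Green fluorescence at 490/520 nm after 40 min at room temperature. Compounds were pre-incubated 30 min at 37 C on adherent SH-SY5Y cells.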
# [4] = target: Acetylcholinesterase (Homo sapiens) (UniProt P22303); test: Acetylcholinesterase (AChE) small molecule antagonists: enzyme-based qHTS assay with human liver microsomes (AID 1347399); settings: Potency: qHTS inhibition; outcome: qHTS inhibition; further: nearly all actives have a fitted effect of over 60% in size
# Summary of the method: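 Recombinant human AChE (50 mU/mL in the enzyme mix) and human liver microsomes (0.25 mg/mL final) were preincubated with compound and NADPH (0.25 mg/mL final) for 30 min at 37 C. Acetylthiocholine/DTNB was then added; thiocholine was read colorimetrically after 10 min at room temperature.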
# Sequence of Acetylcholinesterase (Homo sapiens) (P22303 whole entry, looked up): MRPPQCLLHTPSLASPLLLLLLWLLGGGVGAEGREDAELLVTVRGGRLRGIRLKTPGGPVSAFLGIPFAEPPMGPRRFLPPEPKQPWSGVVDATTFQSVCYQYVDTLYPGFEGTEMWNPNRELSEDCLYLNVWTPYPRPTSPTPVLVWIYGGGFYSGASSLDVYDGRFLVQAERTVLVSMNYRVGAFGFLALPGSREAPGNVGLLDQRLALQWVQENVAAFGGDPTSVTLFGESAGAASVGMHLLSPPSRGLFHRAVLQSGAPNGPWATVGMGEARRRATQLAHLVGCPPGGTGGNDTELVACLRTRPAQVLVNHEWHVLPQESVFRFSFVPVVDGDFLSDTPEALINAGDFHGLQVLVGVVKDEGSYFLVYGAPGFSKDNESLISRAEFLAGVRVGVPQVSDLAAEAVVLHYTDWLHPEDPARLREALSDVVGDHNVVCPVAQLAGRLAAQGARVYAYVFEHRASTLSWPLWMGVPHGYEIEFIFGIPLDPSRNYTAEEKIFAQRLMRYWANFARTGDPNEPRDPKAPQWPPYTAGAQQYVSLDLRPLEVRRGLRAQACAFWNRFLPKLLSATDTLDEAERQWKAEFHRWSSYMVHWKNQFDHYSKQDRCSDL
smiles,measurement,setting,value
CC1(C)C2=CCCC(C)(C)[C@]23CC[C@H]1C3,Potency,[1],inactive
same,Potency,[2],inactive
same,Potency,[3],inactive
same,Potency,[4],inactive
CCCC(=O)OCOC(=O)C1=C(C)NC(C)=C(C(=O)OC)C1c1cccc(Cl)c1Cl (stereo not given),Potency,[1],inactive
same,Potency,[2],inactive
same,Potency,[3],inactive
same,Potency,[4],inactive
CC(C)(O)C(=O)c1ccc(OCCO)cc1,Potency,[1],inactive
same,Potency,[2],inactive
same,Potency,[3],inactive
same,Potency,[4],inactive
CN1CC(=O)NC1=N,Potency,[1],inactive
same,Potency,[2],inactive
same,Potency,[3],inactive
same,Potency,[4],inactive
C=C(C)[C@H]1CC=C(C)C(=O)C1,Potency,[1],inactive
same,Potency,[2],inactive
same,Potency,[3],inactive
same,Potency,[4],inactive
CCCOCCOCCOCCO,Potency,[1],inactive
same,Potency,[2],inactive
same,Potency,[3],inactive
same,Potency,[4],inactive
CCCCC(CC)COC(=O)CS (stereo not given),Potency,[1],inactive
same,Potency,[2],inactive
same,Potency,[3],inactive
same,Potency,[4],inactive
O=C1c2c(O)ccc(Nc3ccc(CCO)cc3)c2C(=O)c2c([N+](=O)[O-])ccc(O)c21,Potency,[1],8.94 µM (active)
same,Potency,[2],20 µM (active)
same,Potency,[3],11.2 µM (active)
same,Potency,[4],inactive
C=CN1CCCC1=O,Potency,[1],inactive
same,Potency,[2],inactive
same,Potency,[3],inactive
same,Potency,[4],inactive
CCCCCCCCCCCO,Potency,[1],inactive
same,Potency,[2],inactive
same,Potency,[3],inactive
same,Potency,[4],inactive
CCCCCCCCCCCC(=O)N(CC)CC,Potency,[1],inactive
same,Potency,[2],inactive
same,Potency,[3],inactive
same,Potency,[4],inactive
O=C(O)CCCC[C@@H]1SC[C@@H]2NC(=O)N[C@@H]21,Potency,[1],inactive
same,Potency,[2],inactive
same,Potency,[3],inactive
same,Potency,[4],inactive
CC(=O)c1ccccn1,Potency,[1],inactive
same,Potency,[2],inactive
same,Potency,[3],inactive
same,Potency,[4],inactive
COc1cccc(OC)c1C(=O)N[C@@H]1C(=O)N2[C@@H]1SC(C)(C)[C@@H]2C(=O)O,Potency,[1],inactive
same,Potency,[2],inactive
same,Potency,[3],inactive
same,Potency,[4],inactive
CCOc1ccc(OCC)c(Cl)c1,Potency,[1],inactive
same,Potency,[2],inactive
same,Potency,[3],inactive
same,Potency,[4],inactive
Nc1ccc(S(=O)(=O)c2ccc(N)cc2)cc1,Potency,[1],inactive
same,Potency,[2],inactive
same,Potency,[3],inactive
same,Potency,[4],inactive
CC1COC(=O)O1 (stereo not given),Potency,[1],inactive
same,Potency,[2],inactive
same,Potency,[3],inactive
same,Potency,[4],inactive
NC(CO)(CO)CO,outcome,[1],inactive
same,outcome,[2],inactive
same,outcome,[3],inactive
same,outcome,[4],inactive
CC(=O)OC/C=C/c1ccccc1,Potency,[1],inactive
same,Potency,[2],inactive
same,Potency,[3],inactive
same,Potency,[4],inactive
COc1ccc(C(Cl)=C(c2ccc(OC)cc2)c2ccc(OC)cc2)cc1,Potency,[1],inactive
same,Potency,[2],inactive
same,Potency,[3],inactive
same,Potency,[4],inactive
CC(C)(C)OC=O,Potency,[1],inactive
same,Potency,[2],inactive
same,Potency,[3],inactive
same,Potency,[4],inactive
O=C(Oc1ccccc1)c1ccccc1,Potency,[1],inactive
same,Potency,[2],inactive
same,Potency,[3],inactive
same,Potency,[4],inactive
O=C(Oc1ccccc1C(=O)O)c1ccccc1O,Potency,[1],inactive
same,Potency,[2],inactive
same,Potency,[3],inactive
same,Potency,[4],inactive
CC(C)OC(=O)C(O)(CC(=O)O)CC(=O)O,Potency,[1],inactive
same,Potency,[2],inactive
same,Potency,[3],inactive
same,Potency,[4],inactive
COC(=O)c1ccc(C)cc1,Potency,[1],inactive
same,Potency,[2],inactive
same,Potency,[3],inactive
same,Potency,[4],inactive
CCn1cc(C(=O)O)c(=O)c2cc(F)c(N3CCN(C)CC3)cc21,"activity, negative = inhibition",[1],2.04% [at 23.6 µM] (inactive)
same,"activity change, negative = inhibition",[2],-0.504% [at 23.6 µM] (inactive)
same,"activity change, negative = inhibition",[3],2.98% [at 23.8 µM] (inactive)
same,"activity change, negative = inhibition",[4],-0.336% [at 23.6 µM] (inactive)
CCOc1cc(OCC)c(C(C)=O)cc1OCC,Potency,[1],inactive
same,Potency,[2],inactive
same,Potency,[3],inactive
same,Potency,[4],inactive
CCCCC(CC)COCCCN (stereo not given),Potency,[1],inactive
same,Potency,[2],inactive
same,Potency,[3],inactive
same,Potency,[4],inactive
O=C(O)c1ccccc1-n1cc(C(=O)O)c(=O)c2cc(Nc3c(F)cc(F)cc3Cl)c(Cl)cc21,Potency,[1],inactive
same,Potency,[2],inactive
same,Potency,[3],inactive
same,Potency,[4],inactive
CCCCCCCCn1sc(Cl)c(Cl)c1=O,Potency,[1],inactive
same,Potency,[2],inactive
same,Potency,[3],inactive
same,Potency,[4],inactive
NCCCN1CCN(CCCN)CC1,Potency,[1],inactive
same,Potency,[2],inactive
same,Potency,[3],inactive
same,Potency,[4],inactive
CC(=O)O[C@]1(C(C)=O)CC[C@H]2[C@@H]3C[C@H](C)C4=CC(=O)CC[C@]4(C)[C@H]3CC[C@@]21C,Potency,[1],inactive
same,Potency,[2],inactive
same,Potency,[3],inactive
same,Potency,[4],inactive
O=C(Nc1ccc(Cl)c(Cl)c1)C1CC1,Potency,[1],inactive
same,Potency,[2],inactive
same,Potency,[3],inactive
same,Potency,[4],inactive
NC[C@H]1O[C@H](O[C@H]2[C@H](O[C@@H]3O[C@H](CO)[C@@H](O)[C@H]3O)C(O)[C@H](N)C[C@@H]2N)[C@H](N)[C@@H](O)[C@@H]1O (stereo not given in full),"activity, negative = inhibition",[1],-1.41% [at 10.5 µM] (inactive)
same,"activity change, negative = inhibition",[2],0.757% [at 10.5 µM] (inactive)
same,"activity change, negative = inhibition",[3],8.04% [at 10.5 µM] (inactive)
same,"activity change, negative = inhibition",[4],-2.19% [at 10.5 µM] (inactive)
CCCCCCCC=O,Potency,[1],inactive
same,Potency,[2],inactive
same,Potency,[3],inactive
same,Potency,[4],inactive
CC(CCO)CCc1ccccc1 (stereo not given),Potency,[1],inactive
same,Potency,[2],inactive
same,Potency,[3],inactive
same,Potency,[4],inactive
Cc1oc(-c2ccccc2)nc1CCC(=O)c1ccc(CC2SC(=O)NC2=O)cc1 (stereo not given),Potency,[1],inactive
same,Potency,[2],inactive
same,Potency,[3],inactive
same,Potency,[4],inactive
O=C(CN1CCNCC1)NC1CCCCC1,Potency,[1],inactive
same,Potency,[2],inactive
same,Potency,[3],inactive
same,Potency,[4],inactive
C=C(C)OC(C)=O,Potency,[1],inactive
same,Potency,[2],inactive
same,Potency,[3],32.7 µM (active) and inactive
same,Potency,[4],inactive
CCC(=O)C1CC(C(C)C)CC=C1C (stereo not given),Potency,[1],inactive
same,Potency,[2],inactive
same,Potency,[3],inactive
same,Potency,[4],inactive
O=C(O)CC(O)C(=O)O (stereo not given),Potency,[1],inactive
same,Potency,[2],inactive
same,Potency,[3],inactive
same,Potency,[4],inactive
CCCCCCCC(=O)OCC,Potency,[1],inactive
same,Potency,[2],inactive
same,Potency,[3],inactive
same,Potency,[4],inactive
CCCCCCCCCCCCCCBr,Potency,[1],inactive
same,Potency,[2],inactive
same,Potency,[3],inactive
same,Potency,[4],inactive
COC(=O)c1ccccc1O,Potency,[1],inactive
same,Potency,[2],inactive
same,Potency,[3],inactive
same,Potency,[4],inactive
O=C1C(c2[nH]c3ccccc3c2O)=Nc2ccccc21,Potency,[1],inactive
same,Potency,[2],inactive
same,Potency,[3],inactive
same,Potency,[4],inactive
CCOCC(=O)O,Potency,[1],36.4 µM (active) and inactive
same,Potency,[2],inactive
same,Potency,[3],inactive
same,Potency,[4],inactive
CNC(=O)c1cc(Oc2ccc(NC(=O)Nc3ccc(Cl)c(C(F)(F)F)c3)cc2)ccn1,Potency,[1],inactive
same,Potency,[2],inactive
same,Potency,[3],inactive
same,Potency,[4],inactive
CC(=O)OC/C=C(\C)CCC=C(C)C,Potency,[1],inactive
same,Potency,[2],inactive
same,Potency,[3],inactive
same,Potency,[4],inactive
CC1(C)OC[C@@H]2O[C@@]3(C(=O)O)OC(C)(C)O[C@H]3[C@@H]2O1,Potency,[1],inactive
same,Potency,[2],inactive
same,Potency,[3],inactive
same,Potency,[4],inactive
CC(C)OC(=O)C(C(=O)OC(C)C)=C1SC=CS1,Potency,[1],inactive
same,Potency,[2],inactive
same,Potency,[3],inactive
same,Potency,[4],inactive
CC1(C)CC(=O)CC(C)(C)N1,Potency,[1],inactive
same,Potency,[2],inactive
same,Potency,[3],inactive
same,Potency,[4],inactive
CC(=O)N(CC(O)CO)c1c(I)c(C(=O)NCC(O)CO)c(I)c(C(=O)NCC(O)CO)c1I (stereo not given),Potency,[1],inactive
same,Potency,[2],inactive
same,Potency,[3],inactive
same,Potency,[4],inactive
C=Cc1ccccc1,Potency,[1],inactive
same,Potency,[2],inactive
same,Potency,[3],inactive
same,Potency,[4],inactive
CC(O)(c1ccc(Cl)cc1)c1ccc(Cl)cc1,Potency,[1],inactive
same,Potency,[2],inactive
same,Potency,[3],inactive
same,Potency,[4],inactive
O=C(Nc1ccc2c(c1)Cc1ccccc1-2)C(F)(F)F,Potency,[1],inactive
same,Potency,[2],inactive
same,Potency,[3],inactive
same,Potency,[4],inactive
CCNc1cc(O)ccc1C,Potency,[1],inactive
same,Potency,[2],inactive
same,Potency,[3],inactive
same,Potency,[4],inactive
COc1cc(OC)nc(O[C@H](C(=O)O)C(OC)(c2ccccc2)c2ccccc2)n1,Potency,[1],inactive
same,Potency,[2],inactive
same,Potency,[3],inactive
same,Potency,[4],inactive
Cc1ccc(S(=O)(=O)O)c(C)c1,Potency,[1],inactive
same,Potency,[2],inactive
same,Potency,[3],inactive
same,Potency,[4],inactive
CCOC(=O)OC(C)OC1=C(C(=O)Nc2ccccn2)N(C)S(=O)(=O)c2ccccc21 (stereo not given),Potency,[1],inactive
same,Potency,[2],inactive
same,Potency,[3],inactive
same,Potency,[4],inactive
Oc1ccc(Sc2ccc(O)cc2)cc1,Potency,[1],inactive
same,Potency,[2],inactive
same,Potency,[3],inactive
same,Potency,[4],inactive
